Inconclusive results are not listed. The source made the active and inactive calls. Unless noted, calls follow the shape of the dose curve; as a rule, active = well fitted curve in the direction sought with a large enough effect in the repeat runs; inconclusive = weak or mixed curves; inactive = no such curve, though single readings can be large; an effect the other way counts as inactive or inconclusive.
Key:
[1] = qHTS assay to identify small molecule agonists of the estrogen receptor alpha (ER-alpha) signaling pathway in the presence of an antagonist - cell viability counter screen (AID 1259386);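 also: cells exposed to compounds for 22 h at 37 °C before the viability read; nearly all actives have a fitted effect of over 30% in size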; also: potency is read from the fitted curve at half-maximal effect
How it was run: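 ICI-182,780 at 10.0nM final accompanies the compound titration (15 concentrations, 22hr, 37C) on VM7Luc4E2 cells. The CellTiter-Fluor fluorescence readout runs in the same wells as the luciferase assay.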

[2] = target: Progesterone receptor (Homo sapiens) (UniProt P06401); test: qHTS assay to identify small molecule agonists of the progesterone receptor (PR) signaling pathway (AID 1346784; calls by dose curve; also: nearly all actives have a fitted effect of over 30% in size)
How it was run: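 Fluorescence from LiveBLAzer B/G FRET substrate cleavage (2 hr, RT) reported PR activation in PR-UAS-bla HEK 293T cells treated 16 hr at 37C/5% CO2 with compounds; medium contained 2% charcoal-stripped FBS.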

[3] = target: Progesterone receptor (Homo sapiens) (UniProt P06401); test: qHTS assay to identify small molecule antagonists of the progesterone receptor (PR) signaling pathway (AID 1346795; active = well fitted inhibition curve with a large enough effect in the signal ratio in the repeat runs, not every such curve was filed as active; the % refers to the signal ratio; also: potency is read from the fitted curve at half-maximal effect)
How it was run: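 Fluorescence intensity measured 2 hr after adding beta-lactamase FRET substrate to PR-UAS-bla HEK293T cells that had been co-treated 16 hr with compound and 1 nM R5020 (final concentration) in 2% charcoal-stripped FBS.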

[4] = qHTS assay to identify small molecule antagonists of the progesterone receptor (PR) signaling pathway - cell viability counter screen (AID 1346798); also: series mostly up to about 92 µM; nearly all actives have a fitted effect of over 50% in size
How it was run: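 CellTiter-Glo luminescence; PR-UAS-bla HEK293T, 3,000 cells/well; compound + R5020, 16 hr, 37C/5% CO2; 30 min RT before read.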

[5] = qHTS assay to identify small molecule agonists of the progesterone receptor (PR) signaling pathway - cell viability counter screen (AID 1346799; calls by dose curve; also: nearly all actives have a fitted effect of over 45% in size)
How it was run: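 In parallel with the beta-lactamase readout, cytotoxicity toward PR-UAS-bla HEK293T cells was measured by CellTiter-Glo luminescence following 16 hr compound incubation in 2% charcoal-stripped FBS medium.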

[6] = qHTS assay to identify small molecule antagonists of the TGF-beta/Smad signaling pathway - cell viability counter screen (AID 1346824); also: nearly all actives have a fitted effect of over 50% in size
How it was run: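 SBE-bla HEK 293T cells, incubated overnight, then compound plus 0.25 ng/mL TGF-beta1 (stock added) for 5 hr at 37 C. Viability was read in the same wells by CellTiter-Glo luminescence after 30 min at room temperature.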

[7] = qHTS assay to identify small molecule agonists of the TGF-beta/Smad signaling pathway - cell viability counter screen (AID 1346829); also: top concentration of the series differs between compounds; nearly all actives have a fitted effect of over 45% in size
How it was run: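 Tox21 qHTS format: SBE-bla HEK 293T cells treated with DMSO-dissolved compounds for 5 hr; CellTiter-Glo luminescence after 30 min at room temperature.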

[8] = qHTS assay to identify small molecule agonists of the TGF-beta/Smad signaling pathway (AID 1346859; active = well fitted activation curve with a large enough effect in the signal ratio in the repeat runs, not every such curve was filed as active; the % refers to the signal ratio; also: series mostly up to about 77 µM)
How it was run: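 After overnight seeding, SBE-bla HEK 293T cells are dosed with compounds in DMSO and kept 5 hr at 37 C, 5% CO2. LiveBLAzer-type FRET substrate is then applied for 2 hr at room temperature.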

[9] = Human pregnane X receptor (PXR) small molecule agonists, qHTS cell viability counter screen (AID 1346977); also: nearly all actives have a fitted effect of over 50% in size
How it was run: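 Viability counter screen: CellTiter-Fluor signal in PXR-Luc HepG2 cells, 24hr compound exposure, 37C, 5% CO2.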

[10] = Caspase-3/7 induction in HepG2 cells by small molecules, qHTS assay (AID 1346978); also: nearly all actives have a fitted effect of over 15% in size
How it was run: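 Wild-type HepG2 cells, 2,000/well, settled 5 hr at 37 C and 5% CO2, then compound-treated for 17 hr; caspase-3/7 activity read by luminescent Caspase-Glo 3/7 after 30 min at room temperature.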

[11] = Caspase-3/7 induction in CHO-K1 cells by small molecules, qHTS cell viability counter screen (AID 1346979); also: nearly all actives have a fitted effect of over 35% in size; also: potency is read from the fitted curve at half-maximal effect
How it was run: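 Viability readout by fluorescence (CellTiter-Fluor) on wild-type CHO-K1 cells exposed for 16hr at 37C and 5% CO2 to compounds delivered in DMSO; reagent incubated 1hr before reading.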

[12] = Caspase-3/7 induction in CHO-K1 cells by small molecules, qHTS assay (AID 1346980); also: nearly all actives have a fitted effect of over 15% in size
How it was run: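 Wild-type CHO-K1 cells exposed to compounds for 17hr at 37 C, 5% CO2. Caspase-3/7 activity then measured by Caspase-Glo 3/7 luminescence after 30min at room temperature.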

[13] = Caspase-3/7 induction in HepG2 cells by small molecules, qHTS cell viability counter screen (AID 1346981); also: series mostly up to about 92 µM; nearly all actives have a fitted effect of over 30% in size
How it was run: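 Multiplexed with the caspase-3/7 assay: HepG2 cells, 16 hr compound treatment, CellTiter-Fluor viability detection by fluorescence.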

[14] = target: Nuclear receptor subfamily 1 group I member 2 (Homo sapiens) (UniProt O75469); test: Human pregnane X receptor (PXR) small molecule agonists, qHTS assay (AID 1346982); also: nearly all actives have a fitted effect of over 35% in size; also: potency is read from the fitted curve at half-maximal effect
How it was run: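 We seeded PXR-Luc HepG2 cells in assay medium containing 5% charcoal-stripped FBS, added compounds 5 hr later, incubated 24 hr, and read luminescence with ONE-Glo reagent.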

[15] = target: Acetylcholinesterase (Homo sapiens) (UniProt P22303); test: Acetylcholinesterase (AChE) small molecule antagonists: colormetric cell-based qHTS assay (AID 1347395; calls by dose curve; also: nearly all actives have a fitted effect of over 30% in size; also: potency is read from the fitted curve at half-maximal effect)
How it was run: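 Homogeneous whole-cell format. SH-SY5Y cells seeded overnight, dosed with compound (30 min, 37 C, 5% CO2), then given DTNB/acetylthiocholine cocktail for 90 min at 37 C; colorimetric signal.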

[16] = target: Thyrotropin-releasing hormone receptor (Homo sapiens) (UniProt P34981); test: qHTS assay to identify small molecule agonists of the thyrotropin-releasing hormone receptor (TRHR) signaling pathway (AID 1346891; calls by dose curve;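 also: HEK293 cells expressing TRHR with calcium dye readout; series mostly up to about 58 µM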)
How it was run: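 Compounds were tested as agonists at 15 concentrations, in triplicate, on TRHR-Hek293 cells; calcium-sensitive dye fluorescence was recorded for 3 min following addition.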

[17] = target: Thyrotropin-releasing hormone receptor (Homo sapiens) (UniProt P34981); test: qHTS assay to identify small molecule antagonists of the thyrotropin-releasing hormone receptor (TRHR) signaling pathway (AID 1346877; active = well fitted inhibition curve with a large enough effect in the repeat runs, not every such curve was filed as active; also: series mostly up to about 51 µM)
How it was run: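 Screening used HEK293 cells engineered with TRHR, with a brief 5 min room-temperature compound exposure preceding addition of TRH to 1 nM. The read-out was kinetic calcium-dye fluorescence, concentration-response from 15 doses in triplicate.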

[18] = target: Nuclear receptor subfamily 1 group I member 2 (Rattus norvegicus) (UniProt Q9R1A7); test: Rat pregnane X receptor (rPXR) activation by small molecules, qHTS assay (AID 1346983); conditions: rPXR luciferase reporter cells, One-Glo luminescence, 24 h; max activation: stronger effect = higher value; also: nearly all actives have a fitted effect of over 20% in size
How it was run: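 Cell-based rPXR activation assay: rPXR cells, 2,000 per well, rested 5hr at 37 C, then exposed to compounds in DMSO for 24 hr at 37 C. Luciferase activity read by One-Glo luminescence after 30 min at room temperature.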

[19] = target: Nuclear receptor subfamily 1 group I member 2 (Homo sapiens) (UniProt O75469); test: CYP3A4 induction through human pregnane X receptor (PXR) by small molecules, qHTS assay (AID 1346984); also: nearly all actives have a fitted effect of over 40% in size
How it was run: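 qHTS, concentration-response format: HepG2 DPX-2 line, PXR/CYP3A4-luc. Exposure 24 h, 37C. Substrate Luciferin-IPA 3uM final, 3 h. Detection One-Glo, 30 min RT.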
% is scaled to controls: 0 for no effect and ±100 for the full control effect.

Sequence of Nuclear receptor subfamily 1 group I member 2 (Homo sapiens) (O75469 whole entry, looked up): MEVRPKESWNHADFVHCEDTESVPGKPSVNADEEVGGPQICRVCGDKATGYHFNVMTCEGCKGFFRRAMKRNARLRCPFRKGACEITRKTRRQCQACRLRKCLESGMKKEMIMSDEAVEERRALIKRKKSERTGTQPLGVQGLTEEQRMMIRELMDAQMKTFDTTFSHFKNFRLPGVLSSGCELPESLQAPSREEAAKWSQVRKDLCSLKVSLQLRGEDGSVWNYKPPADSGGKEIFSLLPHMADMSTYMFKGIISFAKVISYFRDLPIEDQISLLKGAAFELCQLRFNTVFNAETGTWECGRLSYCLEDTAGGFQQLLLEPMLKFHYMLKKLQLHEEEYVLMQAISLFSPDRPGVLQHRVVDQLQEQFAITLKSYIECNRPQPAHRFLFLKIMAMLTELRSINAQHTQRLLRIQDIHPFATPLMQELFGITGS
Sequence of Progesterone receptor (Homo sapiens) (P06401 whole entry, looked up): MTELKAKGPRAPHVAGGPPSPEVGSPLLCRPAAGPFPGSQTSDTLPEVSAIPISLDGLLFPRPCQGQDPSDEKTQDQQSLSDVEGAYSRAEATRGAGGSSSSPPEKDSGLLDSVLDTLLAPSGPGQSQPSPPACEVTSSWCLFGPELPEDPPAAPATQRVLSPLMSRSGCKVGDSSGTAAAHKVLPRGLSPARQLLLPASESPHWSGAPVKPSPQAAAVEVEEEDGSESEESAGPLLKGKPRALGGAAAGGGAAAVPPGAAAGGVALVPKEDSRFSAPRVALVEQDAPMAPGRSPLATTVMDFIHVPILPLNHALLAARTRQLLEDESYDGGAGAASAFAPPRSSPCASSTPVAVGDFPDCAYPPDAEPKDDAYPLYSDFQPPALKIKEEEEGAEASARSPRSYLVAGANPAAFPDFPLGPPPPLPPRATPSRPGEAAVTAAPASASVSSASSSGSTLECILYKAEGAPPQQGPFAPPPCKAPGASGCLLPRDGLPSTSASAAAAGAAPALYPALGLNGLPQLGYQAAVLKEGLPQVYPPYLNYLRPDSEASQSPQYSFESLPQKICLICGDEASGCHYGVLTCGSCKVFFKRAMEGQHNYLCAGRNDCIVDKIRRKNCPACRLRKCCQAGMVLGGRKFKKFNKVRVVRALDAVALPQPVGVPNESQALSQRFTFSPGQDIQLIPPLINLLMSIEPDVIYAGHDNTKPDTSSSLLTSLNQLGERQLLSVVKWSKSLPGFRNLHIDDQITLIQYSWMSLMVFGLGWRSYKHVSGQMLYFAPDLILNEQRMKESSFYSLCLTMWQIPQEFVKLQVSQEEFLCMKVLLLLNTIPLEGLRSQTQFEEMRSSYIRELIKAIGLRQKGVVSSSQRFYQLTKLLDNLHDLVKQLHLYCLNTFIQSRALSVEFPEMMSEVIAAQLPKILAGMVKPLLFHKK
Sequence of Acetylcholinesterase (Homo sapiens) (P22303 whole entry, looked up): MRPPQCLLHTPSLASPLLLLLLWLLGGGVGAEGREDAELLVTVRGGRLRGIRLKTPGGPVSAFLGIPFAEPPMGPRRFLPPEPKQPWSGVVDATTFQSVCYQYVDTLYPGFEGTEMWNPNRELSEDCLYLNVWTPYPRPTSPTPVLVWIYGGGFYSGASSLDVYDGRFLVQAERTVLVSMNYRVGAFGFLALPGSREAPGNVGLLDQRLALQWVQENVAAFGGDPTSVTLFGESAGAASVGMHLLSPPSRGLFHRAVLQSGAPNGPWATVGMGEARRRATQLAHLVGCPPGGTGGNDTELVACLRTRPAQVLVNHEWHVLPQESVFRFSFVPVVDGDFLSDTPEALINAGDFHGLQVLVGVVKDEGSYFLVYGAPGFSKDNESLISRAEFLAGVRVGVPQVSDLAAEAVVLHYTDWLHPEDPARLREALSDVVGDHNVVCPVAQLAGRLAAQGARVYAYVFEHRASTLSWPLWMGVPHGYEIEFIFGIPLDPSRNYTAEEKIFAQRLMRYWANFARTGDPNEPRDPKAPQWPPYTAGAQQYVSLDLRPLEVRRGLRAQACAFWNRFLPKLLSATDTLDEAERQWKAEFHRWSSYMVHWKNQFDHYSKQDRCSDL
Sequence of Thyrotropin-releasing hormone receptor (Homo sapiens) (P34981 whole entry, looked up): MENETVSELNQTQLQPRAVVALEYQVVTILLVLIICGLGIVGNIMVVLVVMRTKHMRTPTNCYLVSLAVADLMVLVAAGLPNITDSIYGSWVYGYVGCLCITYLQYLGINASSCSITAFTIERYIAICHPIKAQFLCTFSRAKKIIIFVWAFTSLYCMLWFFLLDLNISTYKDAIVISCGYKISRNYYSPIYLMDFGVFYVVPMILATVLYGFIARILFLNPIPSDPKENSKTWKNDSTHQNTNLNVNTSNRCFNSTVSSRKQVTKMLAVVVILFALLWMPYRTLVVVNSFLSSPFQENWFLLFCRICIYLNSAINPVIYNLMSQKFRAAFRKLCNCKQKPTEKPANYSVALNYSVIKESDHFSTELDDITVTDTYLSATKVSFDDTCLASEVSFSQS
Sequence of Nuclear receptor subfamily 1 group I member 2 (Rattus norvegicus) (Q9R1A7 whole entry, looked up): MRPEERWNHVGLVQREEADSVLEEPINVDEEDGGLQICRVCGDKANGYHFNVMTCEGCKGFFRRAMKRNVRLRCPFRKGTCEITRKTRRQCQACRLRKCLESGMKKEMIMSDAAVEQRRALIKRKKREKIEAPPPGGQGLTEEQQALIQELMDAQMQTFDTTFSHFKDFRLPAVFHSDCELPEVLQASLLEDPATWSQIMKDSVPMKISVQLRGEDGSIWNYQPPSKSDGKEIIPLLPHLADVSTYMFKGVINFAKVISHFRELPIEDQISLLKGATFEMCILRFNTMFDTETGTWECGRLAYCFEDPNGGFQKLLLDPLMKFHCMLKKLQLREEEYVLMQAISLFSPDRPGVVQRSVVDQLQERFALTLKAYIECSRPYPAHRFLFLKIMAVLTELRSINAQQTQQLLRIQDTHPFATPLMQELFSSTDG

CN/C(=N\[N+](=O)[O-])NCc1cnc(Cl)s1
inactive: Potency [1] | Potency [2] | Potency [3] | Potency [4] | Potency [5] | Potency [6] | Potency [7] | outcome [8] | Potency [9] | Potency [10] | Potency [11] | Potency [12] | Potency [13] | Potency [14] | Potency [15]

CCC(C)Br (centres undefined)
inactive: Potency [1] | Potency [2] | Potency [3] | Potency [4] | Potency [5] | Potency [6] | Potency [7] | outcome [8] | Potency [16] | Potency [10] | Potency [11] | Potency [13] | Potency [14] | Potency [15]

CCCCN(CCCC)C(=S)[S-].CCCCN(CCCC)C(=S)[S-].[Ni+2]
inactive: Potency [1] | Potency [2] | Potency [3] | Potency [4] | Potency [5] | Potency [6] | Potency [7] | outcome [8] | Potency [9] | Potency [10] | Potency [11] | Potency [12] | Potency [14] | Potency [15]

COCCC#N
inactive: Potency [1] | Potency [2] | Potency [3] | Potency [4] | Potency [5] | Potency [6] | Potency [7] | outcome [8] | Potency [9] | Potency [10] | Potency [11] | Potency [12] | Potency [14] | Potency [15]

CC1CN1 (centres undefined)
inactive: Potency [1] | Potency [2] | Potency [3] | Potency [4] | Potency [5] | Potency [6] | Potency [7] | outcome [8] | Potency [9] | Potency [10] | Potency [11] | Potency [12] | Potency [13] | Potency [14] | Potency [15]

COC(=O)c1ccccc1S(=O)(=O)NC(=O)Nc1nc(C)nc(OC)n1
inactive: Potency [1] | Potency [2] | Potency [3] | Potency [4] | Potency [6] | Potency [7] | outcome [8] | Potency [16] | Potency [9] | Potency [11] | Potency [12] | Potency [13] | Potency [14] | Potency [15]

Oc1ccc([C@H]2CNCc3c2ccc(O)c3O)cc1O
active: Potency [1] 26.6 µM | Potency [11] 29.8 µM
inactive: Potency [2] | Potency [3] | Potency [4] | Potency [5] | Potency [6] | Potency [7] | outcome [8] | Potency [16] | Potency [10] | Potency [14]

CNC(=O)CSP(=O)(OC)OC
inactive: Potency [1] | Potency [2] | Potency [3] | Potency [4] | Potency [6] | Potency [7] | outcome [8] | Potency [9] | Potency [10] | Potency [12] | Potency [13] | Potency [14]

CCCCN(CCCC)C(=S)S
inactive: Potency [1] | Potency [2] | Potency [3] | Potency [4] | Potency [5] | Potency [6] | Potency [7] | outcome [8] | Potency [9] | Potency [11] | Potency [12] | Potency [13] | Potency [15]
active: Potency [14] 24.3 µM

O=C(O)[C@H](O)[C@@H](O)C(=O)O
inactive: Potency [1] | Potency [2] | Potency [3] | Potency [4] | Potency [5] | Potency [6] | Potency [7] | outcome [8] | Potency [16] | Potency [10] | Potency [11] | Potency [12] | Potency [13] | Potency [15]

CO/N=C(\C(=O)OC)c1ccccc1CO/N=C(\C)c1cccc(C(F)(F)F)c1
active: Potency [1] 30.6 µM | Potency [3] 6.86 µM | Potency [11] 0.137 µM | Potency [14] 0.686 µM
inactive: Potency [2] | Potency [4] | Potency [7] | outcome [8] | Potency [17] | Potency [16] | Potency [10] | Potency [12] | Potency [15]

O=C(Cl)c1ccccc1F
inactive: Potency [1] | Potency [2] | Potency [3] | Potency [4] | Potency [5] | Potency [6] | Potency [7] | outcome [8] | Potency [9] | Potency [10] | Potency [11] | Potency [12] | Potency [13] | Potency [14] | Potency [15]

CC(C)NCC(O)c1ccccc1Cl (centres undefined)
inactive: Potency [1] | Potency [2] | Potency [3] | Potency [4] | Potency [6] | Potency [7] | outcome [8] | Potency [17] | Potency [16] | Potency [10] | Potency [11] | Potency [12] | Potency [13] | Potency [14] | max activation [18] 1.03% | Potency [19] | Potency [15]

O=C(O)CCCCCCNC1c2ccccc2CCc2ccccc21
inactive: Potency [1] | Potency [2] | Potency [3] | Potency [4] | Potency [5] | Potency [6] | Potency [7] | outcome [8] | Potency [10] | Potency [11] | Potency [12] | Potency [13] | Potency [14] | Potency [15]

O=[N+]([O-])c1cccc2cccc([N+](=O)[O-])c12
inactive: Potency [1] | Potency [2] | Potency [4] | Potency [6] | Potency [7] | outcome [8] | Potency [17] | Potency [16] | Potency [10] | Potency [11] | Potency [12]
active: Potency [3] 27.4 µM | Potency [14] 30.8 µM | Potency [15] 20.1 µM

O=[N+]([O-])c1ccc(CCl)cc1
inactive: Potency [1] | Potency [2] | Potency [3] | Potency [4] | Potency [5] | Potency [6] | Potency [7] | outcome [8] | Potency [9] | Potency [10] | Potency [11] | Potency [12] | Potency [14] | Potency [15]

O=Cc1ccccc1
inactive: Potency [1] | Potency [2] | Potency [3] | Potency [4] | Potency [6] | Potency [7] | outcome [8] | Potency [16] | Potency [10] | Potency [11] | Potency [12] | Potency [13] | Potency [14] | Potency [15]

ClC1(Cl)C2(Cl)C3(Cl)C4(Cl)C(Cl)(Cl)C5(Cl)C3(Cl)C1(Cl)C5(Cl)C24Cl (centres undefined)
inactive: Potency [1] | Potency [2] | Potency [3] | Potency [4] | Potency [6] | Potency [7] | outcome [8] | Potency [17] | Potency [16] | Potency [9] | Potency [10] | Potency [11] | Potency [13] | Potency [14] | Potency [15]
